# Assay results from the supplement of paper PMC4022240.
# ± gives the standard deviation.
# Tests used:
# Experiment in all cases: peptide microarray binding signal (635 nm), min-max normalized on array (fraction of array maximum); higher = stronger binding
# Conditions in all cases: peptide region: H2B 7-19
# [1] = biological target: T1, HaloTag-ATRX ADD domain (163-292)
# T1 chain: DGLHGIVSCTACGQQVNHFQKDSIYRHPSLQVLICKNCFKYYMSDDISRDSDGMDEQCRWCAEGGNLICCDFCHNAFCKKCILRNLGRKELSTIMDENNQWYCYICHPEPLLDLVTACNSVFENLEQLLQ
# Experimental: (§1)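 Histone 13-mer peptides were synthesized as cellulose conjugates with a C-terminal 20-atom PEG linker and printed in triplicate on nitrocellulose. The sequence given is the unmodified backbone; PTMs (Kme1/2/3, Kac, Sph/Tph, Rme/Rme2a/Rme2s, Rcit) are listed in the label and the 'peptide modifications' condition. Slides were probed at 4 °C for 1 h with biotin-labelled (HQ)5-HaloTag reader fusions (ATRX-ADD, ING2-PHD) then streptavidin-Alexa647, or with rabbit histone antibodies then anti-rabbit Alexa647. The mean 635 nm signal of the triplicate spots was scaled 0-1 between the lowest and highest values on each array.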
# [2] = biological target: HaloTag-ING2 PHD (mouse Ing2 200-280)
# Experimental: as §1
# [3] = biological target: anti-H3K4me3 antibody ab8580
# Experimental: as §1
# [4] = biological target: anti-H3K9me3 antibody ab8898
# Experimental: as §1
# [5] = peptide modifications: H2BK12ac H2BK16ac, binder concentration: 1:2,000 dilution
# [6] = peptide modifications: H2BK12ac H2BK16ac, binder concentration: 1:10,000 dilution
# [7] = peptide modifications: H2BK12ac H2BS14ph H2BK15ac H2BK16ac, binder concentration: 1:2,000 dilution
# [8] = peptide modifications: H2BK12ac H2BS14ph H2BK15ac H2BK16ac, binder concentration: 1:10,000 dilution
# [9] = peptide modifications: H2BK12ac H2BS14ph H2BK15ac, binder concentration: 1:2,000 dilution
# [10] = peptide modifications: H2BK12ac H2BS14ph H2BK15ac, binder concentration: 1:10,000 dilution
# [11] = peptide modifications: H2BK12ac H2BS14ph H2BK16ac, binder concentration: 1:2,000 dilution
# [12] = peptide modifications: H2BK12ac H2BS14ph H2BK16ac, binder concentration: 1:10,000 dilution
# [13] = peptide modifications: H2BK12ac, binder concentration: 1:2,000 dilution
# [14] = peptide modifications: H2BK12ac, binder concentration: 1:10,000 dilution
# [15] = peptide modifications: H2BK15ac H2BK16ac, binder concentration: 1:2,000 dilution
# [16] = peptide modifications: H2BK15ac H2BK16ac, binder concentration: 1:10,000 dilution
# [17] = peptide modifications: H2BK15ac, binder concentration: 1:2,000 dilution
# [18] = peptide modifications: H2BK15ac, binder concentration: 1:10,000 dilution
# [19] = peptide modifications: H2BK16ac, binder concentration: 1:2,000 dilution
# [20] = peptide modifications: H2BK16ac, binder concentration: 1:10,000 dilution
# [21] = peptide modifications: H2BS14ph H2BK15ac H2BK16ac, binder concentration: 1:2,000 dilution
# [22] = peptide modifications: H2BS14ph H2BK15ac H2BK16ac, binder concentration: 1:10,000 dilution
# [23] = peptide modifications: H2BS14ph, binder concentration: 1:2,000 dilution
# [24] = peptide modifications: H2BS14ph, binder concentration: 1:10,000 dilution
binder,measurement,setting,value
APAPKKGSKKAVT [H2B 7-19 A P A P K Kac G S K Kac A V T],peptide microarray binding signal,"[1]; peptide modifications: H2BK12ac H2BK16ac, binder concentration: 50 nM",0.0107 ± 0.00094
same,peptide microarray binding signal,"[1]; peptide modifications: H2BK12ac H2BK16ac, binder concentration: 500 nM",0.00552 ± 0.0027
same,peptide microarray binding signal,"[2]; peptide modifications: H2BK12ac H2BK16ac, binder concentration: 10 nM",0.00734 ± 0.00071
same,peptide microarray binding signal,"[2]; peptide modifications: H2BK12ac H2BK16ac, binder concentration: 100 nM",0.0104 ± 0.0012
same,peptide microarray binding signal,[3]; [5],0.000302 ± 2.2e-05
same,peptide microarray binding signal,[3]; [6],0.0016 ± 0.00014
same,peptide microarray binding signal,[4]; [5],0.00136 ± 0.00029
same,peptide microarray binding signal,[4]; [6],0.00127 ± 8.9e-05
APAPKKGSKKAVT [H2B 7-19 A P A P K Kac G Sph Kac Kac A V T],peptide microarray binding signal,"[1]; peptide modifications: H2BK12ac H2BS14ph H2BK15ac H2BK16ac, binder concentration: 50 nM",0.00257 ± 9.2e-05
same,peptide microarray binding signal,"[1]; peptide modifications: H2BK12ac H2BS14ph H2BK15ac H2BK16ac, binder concentration: 500 nM",0.00224 ± 5e-05
same,peptide microarray binding signal,"[2]; peptide modifications: H2BK12ac H2BS14ph H2BK15ac H2BK16ac, binder concentration: 10 nM",0.005013 ± 2.5e-05
same,peptide microarray binding signal,"[2]; peptide modifications: H2BK12ac H2BS14ph H2BK15ac H2BK16ac, binder concentration: 100 nM",0.00213 ± 9.1e-05
same,peptide microarray binding signal,[3]; [7],0.000793 ± 0.00015
same,peptide microarray binding signal,[3]; [8],0.000799 ± 8.3e-06
same,peptide microarray binding signal,[4]; [7],0.000423 ± 8.2e-06
same,peptide microarray binding signal,[4]; [8],0.0011 ± 4e-05
APAPKKGSKKAVT [H2B 7-19 A P A P K Kac G Sph Kac K A V T],peptide microarray binding signal,"[1]; peptide modifications: H2BK12ac H2BS14ph H2BK15ac, binder concentration: 50 nM",0.00266 ± 0.00014
same,peptide microarray binding signal,"[1]; peptide modifications: H2BK12ac H2BS14ph H2BK15ac, binder concentration: 500 nM",0.00105 ± 0.00012
same,peptide microarray binding signal,"[2]; peptide modifications: H2BK12ac H2BS14ph H2BK15ac, binder concentration: 10 nM",0.00221 ± 5.8e-05
same,peptide microarray binding signal,"[2]; peptide modifications: H2BK12ac H2BS14ph H2BK15ac, binder concentration: 100 nM",0.00241 ± 8e-05
same,peptide microarray binding signal,[3]; [9],7.55e-05 ± 1.7e-06
same,peptide microarray binding signal,[3]; [10],0.000571 ± 1.1e-05
same,peptide microarray binding signal,[4]; [9],0.000362 ± 1.3e-05
same,peptide microarray binding signal,[4]; [10],0.00075 ± 2.1e-05
APAPKKGSKKAVT [H2B 7-19 A P A P K Kac G Sph K Kac A V T],peptide microarray binding signal,"[1]; peptide modifications: H2BK12ac H2BS14ph H2BK16ac, binder concentration: 50 nM",0.00194 ± 3.1e-05
same,peptide microarray binding signal,"[1]; peptide modifications: H2BK12ac H2BS14ph H2BK16ac, binder concentration: 500 nM",0.00229 ± 3.3e-05
same,peptide microarray binding signal,"[2]; peptide modifications: H2BK12ac H2BS14ph H2BK16ac, binder concentration: 10 nM",0.00358 ± 0.00017
same,peptide microarray binding signal,"[2]; peptide modifications: H2BK12ac H2BS14ph H2BK16ac, binder concentration: 100 nM",0.00198 ± 0.00015
same,peptide microarray binding signal,[3]; [11],0.000831 ± 0.00011
same,peptide microarray binding signal,[3]; [12],0.000628 ± 6.7e-06
same,peptide microarray binding signal,[4]; [11],0.000362 ± 6.3e-06
same,peptide microarray binding signal,[4]; [12],0.00075 ± 1.6e-05
APAPKKGSKKAVT [H2B 7-19 A P A P K Kac G S K K A V T],peptide microarray binding signal,"[1]; peptide modifications: H2BK12ac, binder concentration: 50 nM",0.00335 ± 0.0001
same,peptide microarray binding signal,"[1]; peptide modifications: H2BK12ac, binder concentration: 500 nM",0.0041 ± 0.00068
same,peptide microarray binding signal,"[2]; peptide modifications: H2BK12ac, binder concentration: 10 nM",0.00471 ± 0.00015
same,peptide microarray binding signal,"[2]; peptide modifications: H2BK12ac, binder concentration: 100 nM",0.00737 ± 0.00077
same,peptide microarray binding signal,[3]; [13],0.000208 ± 4.5e-06
same,peptide microarray binding signal,[3]; [14],0.000799 ± 1.7e-05
same,peptide microarray binding signal,[4]; [13],0.00116 ± 0.00021
same,peptide microarray binding signal,[4]; [14],0.00213 ± 0.00019
APAPKKGSKKAVT [H2B 7-19 A P A P K K G S Kac Kac A V T],peptide microarray binding signal,"[1]; peptide modifications: H2BK15ac H2BK16ac, binder concentration: 50 nM",0.00539 ± 7.7e-05
same,peptide microarray binding signal,"[1]; peptide modifications: H2BK15ac H2BK16ac, binder concentration: 500 nM",0.00995 ± 0.00033
same,peptide microarray binding signal,"[2]; peptide modifications: H2BK15ac H2BK16ac, binder concentration: 10 nM",0.0115 ± 0.00069
same,peptide microarray binding signal,"[2]; peptide modifications: H2BK15ac H2BK16ac, binder concentration: 100 nM",0.0164 ± 0.004
same,peptide microarray binding signal,[3]; [15],0.00217 ± 0.0011
same,peptide microarray binding signal,[3]; [16],0.00131 ± 5.7e-05
same,peptide microarray binding signal,[4]; [15],0.00133 ± 5.4e-05
same,peptide microarray binding signal,[4]; [16],0.00185 ± 6.1e-05
APAPKKGSKKAVT [H2B 7-19 A P A P K K G S Kac K A V T],peptide microarray binding signal,"[1]; peptide modifications: H2BK15ac, binder concentration: 50 nM",0.00238 ± 6.4e-05
same,peptide microarray binding signal,"[1]; peptide modifications: H2BK15ac, binder concentration: 500 nM",0.00448 ± 0.00011
same,peptide microarray binding signal,"[2]; peptide modifications: H2BK15ac, binder concentration: 10 nM",0.00561 ± 0.00014
same,peptide microarray binding signal,"[2]; peptide modifications: H2BK15ac, binder concentration: 100 nM",0.0039 ± 0.00027
same,peptide microarray binding signal,[3]; [17],0.00308 ± 0.00021
same,peptide microarray binding signal,[3]; [18],0.000742
same,peptide microarray binding signal,[4]; [17],0.0006645 ± 5.9e-06
same,peptide microarray binding signal,[4]; [18],0.000807
APAPKKGSKKAVT [H2B 7-19 A P A P K K G S K Kac A V T],peptide microarray binding signal,"[1]; peptide modifications: H2BK16ac, binder concentration: 50 nM",0.00392 ± 4.6e-05
same,peptide microarray binding signal,"[1]; peptide modifications: H2BK16ac, binder concentration: 500 nM",0.0109 ± 0.00096
same,peptide microarray binding signal,"[2]; peptide modifications: H2BK16ac, binder concentration: 10 nM",0.0037 ± 0.00013
same,peptide microarray binding signal,"[2]; peptide modifications: H2BK16ac, binder concentration: 100 nM",0.00617 ± 0.00026
same,peptide microarray binding signal,[3]; [19],0.00417 ± 0.00052
same,peptide microarray binding signal,[3]; [20],0.00097 ± 9.9e-06
same,peptide microarray binding signal,[4]; [19],0.000966 ± 4.4e-05
same,peptide microarray binding signal,[4]; [20],0.00144 ± 7.5e-05
APAPKKGSKKAVT [H2B 7-19 A P A P K K G Sph Kac Kac A V T],peptide microarray binding signal,"[1]; peptide modifications: H2BS14ph H2BK15ac H2BK16ac, binder concentration: 50 nM",0.00307 ± 0.00018
same,peptide microarray binding signal,"[1]; peptide modifications: H2BS14ph H2BK15ac H2BK16ac, binder concentration: 500 nM",0.00848 ± 0.00083
same,peptide microarray binding signal,"[2]; peptide modifications: H2BS14ph H2BK15ac H2BK16ac, binder concentration: 10 nM",0.00525 ± 0.00091
same,peptide microarray binding signal,"[2]; peptide modifications: H2BS14ph H2BK15ac H2BK16ac, binder concentration: 100 nM",0.00312 ± 7.5e-05
same,peptide microarray binding signal,[3]; [21],0.00427 ± 0.00019
same,peptide microarray binding signal,[3]; [22],0.00108
same,peptide microarray binding signal,[4]; [21],0.000876 ± 3.2e-05
same,peptide microarray binding signal,[4]; [22],0.00104 ± 1.1e-05
APAPKKGSKKAVT [H2B 7-19 A P A P K K G Sph K K A V T],peptide microarray binding signal,"[1]; peptide modifications: H2BS14ph, binder concentration: 50 nM",0.00226 ± 0.00011
same,peptide microarray binding signal,"[1]; peptide modifications: H2BS14ph, binder concentration: 500 nM",0.00381 ± 2.8e-05
same,peptide microarray binding signal,"[2]; peptide modifications: H2BS14ph, binder concentration: 10 nM",0.00263 ± 3.9e-05
same,peptide microarray binding signal,"[2]; peptide modifications: H2BS14ph, binder concentration: 100 nM",0.00163 ± 1.7e-05
same,peptide microarray binding signal,[3]; [23],0.000302 ± 3.1e-06
same,peptide microarray binding signal,[3]; [24],0.000799 ± 1.7e-05
same,peptide microarray binding signal,[4]; [23],0.000438 ± 3.5e-05
same,peptide microarray binding signal,[4]; [24],0.00075 ± 4e-05
